D1 agonist – human D1 receptor agonism. P21728. 360,000 tested, 1% active. HEK293 T-REx D1 cells, calcium flux, agonist mode. activation, % at 2 µM; in the data active = activation above about 30%; note: 0% is about no effect
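Inducible HEK293 T-REx D1 cells, force-coupled to calcium signalling, were plated at 4000 cells/well with tetracycline and held overnight at 30 C. After no-wash calcium dye loading, compound-evoked calcium rise over 180 s flagged agonists.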
D1 PAM – human D1 dopamine receptor positive modulation; AID 504651; potentiation, % at 10 µM; HEK293 TREx D1 cells, calcium flux, dopamine EC20 potentiation; 360,000 tested, 0.036% active; in the data active = potentiation above about 30%; note: 0% is about no effect
D1 antagonist – blocks dopamine activation of the human D1 receptor; activity change, negative = inhibition, % at 10 µM; 360,000 tested, 3.2% active; HEK293 TREx D1 cells, calcium flux, dopamine EC80; hits give low values; AID 504652; in the data active = activity change below about -30%; note: % is set by controls: 0 for no effect and ±100 for the full control effect
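Antagonism measured as reduced calcium response to an EC80 dopamine addition following 180 s compound pre-read; cells were inducible HEK293 Trex D1 plated overnight at 30 C, read kinetically at 1 cycle/sec.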
D3 ag – activates the human D3 dopamine receptor; P35462; D3R DiscoveRx beta-arrestin cells, luminescence, 90 min; max activation, %; 410,000 tested, 0.58% active; in the data active = max activation above about 30%; note: 0% is about no effect
Target sequence (P35462 whole entry, looked up): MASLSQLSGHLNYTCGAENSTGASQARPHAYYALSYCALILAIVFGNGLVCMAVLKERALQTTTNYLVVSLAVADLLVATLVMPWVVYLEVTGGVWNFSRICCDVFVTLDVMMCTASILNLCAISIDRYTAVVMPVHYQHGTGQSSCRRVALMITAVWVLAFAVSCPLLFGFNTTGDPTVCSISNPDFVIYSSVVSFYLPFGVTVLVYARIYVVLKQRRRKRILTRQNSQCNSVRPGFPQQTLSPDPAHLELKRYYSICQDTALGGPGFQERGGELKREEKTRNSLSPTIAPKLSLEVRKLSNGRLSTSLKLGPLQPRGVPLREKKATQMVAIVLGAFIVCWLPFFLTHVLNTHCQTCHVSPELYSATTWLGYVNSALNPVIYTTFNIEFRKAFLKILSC
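Agonist mode: compounds and dopamine controls were applied to plated cells for 90 min at 37 degrees C after an overnight attachment at 1500 cells/well. Luminescent read-out followed 30 - 60 minutes at room temperature with DiscoveRx detection reagent.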
D3 antag – D3 dopamine receptor (human) antagonism; P35462; D3R cells, DiscoveRx beta-arrestin luminescence, antagonist mode; hits give low values; max response, negative = inhibition, %; 360,000 tested, 2.5% active; in the data active = max response below about -50%; inconclusive = no clear call, values can overlap the other calls; note: % is set by controls: 0 for no effect and ±100 for the full control effect
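Cells expressing the human receptor were seeded at 1500 cells/well, incubated overnight at 37 degrees C in 5% CO2, then exposed to library compounds with dopamine controls for 90 minutes at 37 degrees C before luminescent detection.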
* = called active by the depositor; ? = inconclusive; nt = not tested or not shown; ! = not confirmed by another sample. An excerpt weighted towards active compounds, which were near 6.1% of everything screened.

SMILES	D1 agonist	D1 PAM	D1 antagonist	D3 ag	D3 antag
O=C(OCn1ncc(Cl)c(Cl)c1=O)c1ccccc1Cl	3	-3	-7	-9	-70*
CCNc1ccc(Br)cc(C(=O)/C=C/c2ccc(Cl)cc2)c1=O	10	-3	29	-22	?
N#Cc1c(-n2ncnc2-c2ccccc2Cl)sc2c1CCCCC2	0	3	-35*	5	nt
O=C(Cc1cccc(C(F)(F)F)c1)Nc1cc(S(=O)(=O)N2CCOCC2)ccc1N1CCCC1	1	-24	-43*	-4	11
CCN1CCN(c2nc(Nc3ccccc3)nc(N)c2[N+](=O)[O-])CC1	1	-7	14	-1	-12
CN(C)c1ccc(NC(=S)c2ccc3ccccc3n2)cc1	2	8	2	-6	-51*
O=C(COC(=O)/C=C/c1cccc(F)c1)NC1CC1	nt	nt	nt	-4	?
COc1ccccc1N1CCN(CCCNc2c(C)c(=O)n(C)c(=O)n2C)CC1	nt	nt	nt	0	-57*
COc1cc2oc3cc(C#Cc4ccc(N)cc4)ccc3c(=O)c2cc1OC	nt	nt	nt	57*	103
Cc1ccc(C2(C)NC(=O)N(CC(=O)N3CCN(S(=O)(=O)c4cccs4)CC3)C2=O)cc1 (stereo unspecified)	1	-4	10	1	-53*
CCOCCc1nn2c(=O)cc(COC(=O)c3ccc4c(c3)OCO4)nc2s1	8	-9	-3	5	nt
Cc1oc(-c2ccccc2Cl)nc1CSc1nc2c(c(=O)[nH]1)CCCC2	3	1	14	30*	113
N#Cc1cc([N+](=O)[O-])c(-n2nnc3ccccc32)c([N+](=O)[O-])c1	1	1	-1	-2	-58*
CC(C)(C)c1ccc(C2SCC(=O)N2c2cccc(C(=O)O)c2)cc1 (stereo unspecified)	3	-7	-33*	1	4
O=C(NC(=S)NNC(=O)c1ccc(Cl)cc1Cl)c1cccnc1	0	-4	-16	4	-19
O=C(CCCN1CCN2CCCC2C1)c1ccc(F)cc1 (stereo unspecified)	nt	nt	nt	-19	nt
Cc1nc(CSc2nnc(C)s2)cs1	1	-2	-42*	-6	0
Cc1cccc(-c2nc(C)c(CCNC(=O)C(=O)Nc3ccccc3C#N)s2)c1	5	-4	10	7	nt
Cc1ccc(CCNC(c2ccc(F)cc2)c2nnc(-c3ccccc3Cl)o2)cc1 (stereo unspecified)	17	5	-12	6	nt
CN1CCc2c(sc3c2C(=O)NC(c2ccco2)N3)C1 (stereo unspecified)	8	-4	-7	-25	17
O=C(O)c1ccc(NCc2cccnc2)c([N+](=O)[O-])c1	6	0	6	-5	-83*
CC(C)(C)n1cnnc1Sc1ncccc1[N+](=O)[O-]	3	11	-32*	2	4
Cc1ccc(C)c(OCCCC(=O)O)c1	2	1	-7	1	-19
Cc1ccc(-n2c(C)cc(C=C(C#N)C#N)c2C)cc1	7	-4	-46*	-1	11
O=C(Nc1ncccn1)c1cc([N+](=O)[O-])cc([N+](=O)[O-])c1	2	-1	8	7	2
SMILES	D1 agonist	D1 PAM	D1 antagonist	D3 ag	D3 antag
Cc1noc2ncnc(N3CCN(c4cccc(Cl)c4)CC3)c12	4	1	-34*	6	35
Cc1ccccc1C(=O)Nc1nnc(-c2ccc(F)cc2)o1	-1	0	-37*	-17	-21
Fc1ccc(-n2cc(CNCCc3ccncc3)c(-c3ccccc3Cl)n2)cc1	10	-2	-32*	-11	-1
C(=C\c1ccccc1)/CN1CCN(C(c2cccc3ccccc23)c2nnnn2-c2ccc3c(c2)OCCO3)CC1 (stereo unspecified)	nt	nt	nt	-10	-73*
O=C(Cc1ccccc1)Nc1ccc(SC(F)F)cc1	4	-5	-40*	-2	9
CCN1CCN(Cc2c(O)ccc3c2O/C(=C\c2ccccc2)C3=O)CC1	51*	-6	-22	-4	-17
COc1ccc(-c2cc(C(F)(F)F)nc(SCCC(=O)Nc3ccc(NC(C)=O)cc3)n2)cc1	1	-4	8	0	nt
CCN(CCCNC(=O)c1cc2cc3ccc(OC)cc3nc2s1)c1ccccc1	-2	-5	-21	3	nt
CC1CCN(CCCNC(=O)c2ccc3c(=O)n(Cc4ccc(Cl)cc4)c(=S)[nH]c3c2)CC1	12	-8	0	-11	-9
CCn1cc2nc(SCc3ccccc3F)n(Cc3ccc(C)cc3)c(=O)c2n1	3	0	30	-6	nt
Cc1cccc(C)c1Nc1nnc(SCc2nc3ccccc3c(=O)[nH]2)s1	18	-1	-4	5	0
CSc1ncc2c(n1)-c1ccccc1N(Cc1ccccc1)S2(=O)=O	5	-2	-10	-3	nt
O=C(O)c1ccc(CNCc2ccccc2Cl)s1	3	-2	9	1	nt
COc1ccccc1COC(=O)Nc1c(C)nn(C)c1Cl	10	-8	-43*	6	14
COc1ccccc1N1CCN(C(=O)Cn2ncc3c2-c2cc(C)ccc2OC3)CC1	4	-4	16	8	nt
Cc1ccc(S(=O)(=O)N2CCC(=O)N(CCOC(=O)Nc3cccc(Cl)c3)CC2)cc1	3	-5	-31*	2	23
Cc1cccc(NC(=O)c2ccc(CN3CCN(Cc4ccccc4)CC3)cc2)c1	14	-9	-37*	-4	14
COCCCNC(=O)CCc1c(C)c2cc3c(C)coc3cc2oc1=O	7	-3	-56*	16	14
CCN(CC(=O)NCc1cccs1)C(=O)C1CC(=O)N(c2ccc(OC)cc2OC)C1 (stereo unspecified)	-2	-4	-34*	-13	-12
C=CCn1c(SCC(=O)N2CCCCC2)nc(O)cc1=O	1	0	-63*	-10	-22
CCn1c(CSc2nc(C)cc(C)n2)nnc1SCC(=O)Nc1nc(-c2ccccc2)cs1	37*	0	4	2	27
COc1ccc(N2C(=O)C3CCCN3C2c2ccc(Cl)cc2)cc1 (stereo unspecified)	1	-4	0	3	-6
COc1ccc(Cn2c(=O)[nH]c3cc(C(=O)NC4CCN(Cc5ccccc5)CC4)ccc32)cc1	3	6	19	-16	-67*
COc1cc(/C=N\NC(=O)c2ccc(C)nc2)ccc1OC(=O)c1ccco1	0	-1	1	-5	0
C=Cc1cc(F)c(S(=O)(=O)N2CCN(S(=O)(=O)c3ccc4c(c3)OCCO4)CC2)cc1F	4	2	-11	nt	nt
CCN1C(=O)c2ccccc2S(=O)c2ccc(C(=O)N3CCN(c4ccc(F)cc4)CC3)cc21 (stereo unspecified)	1	0	10	1	nt
Cc1ccc(S(=O)(=O)NC2=C(N3CCN(c4ccccc4F)CC3)C(=O)c3ccccc3C2=O)cc1	-2	-6	-29	-3	-67*!
O=C(Nc1ccc(F)c(Cl)c1)N1CCN(C(=O)c2nsc3ccccc23)CC1	5	-3	-7	2	nt
Cc1ccc(C)c(NC(=O)CCCN2C(=O)C(c3ccccc3)Oc3cccnc32)c1 (stereo unspecified)	5	-4	0	0	nt

High-throughput results: PubChem, National Center for Advancing Translational Sciences (NCATS)
